Results published in PubChem BioAssay (NCI).
This is part of a sample that, as a whole, favours compounds with a hit. Of some 83,000 tested, about 20% had one in any assay.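 Cells were grown in 96-well plates and exposed to the test compound at a single concentration for 48 hours; results are reported as percent growth, with values below 10 considered active.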 A number with no mark means an inactive call. Active and inactive are the calls of the source.

Tests used:
Test in all cases: NCI-60 one-dose screen, 48 h (100 = growth as untreated, 0 = no growth, -100 = all killed)
NCI-H23 lung = conditions: 10 µM unless noted
NCI-H226 lung = conditions: 10 µM unless noted
NCI-H322M lung = conditions: 10 µM unless noted
HOP-62 NSCLC = conditions: 10 µM unless noted
NCI-H460 lung = conditions: 10 µM unless noted
HOP-92 NSCLC = conditions: 10 µM unless noted
NCI-H522 lung = conditions: 10 µM unless noted
A549/ATCC NSCLC = conditions: 10 µM unless noted
786-0 renal = conditions: 10 µM unless noted
COLO 205 colon = conditions: 10 µM unless noted
DU-145 prostate = conditions: 10 µM unless noted
MALME-3M melanoma = conditions: 10 µM unless noted
MDA-MB-231 breast = conditions: 10 µM unless noted
RXF 393 renal = conditions: 10 µM unless noted
SF-268 CNS = conditions: 10 µM unless noted
SF-295 CNS = conditions: 10 µM unless noted
SF-539 CNS = conditions: 10 µM unless noted
M14 melanoma = conditions: 10 µM unless noted
K-562 leukemia = conditions: 10 µM unless noted
UACC-257 melanoma = conditions: 10 µM

| Compound | growth (NCI-H23 lung) | growth (NCI-H226 lung) | growth (NCI-H322M lung) | growth (HOP-62 NSCLC) | growth (NCI-H460 lung) | growth (HOP-92 NSCLC) | growth (NCI-H522 lung) | growth (A549/ATCC NSCLC) | growth (786-0 renal) | growth (COLO 205 colon) | growth (DU-145 prostate) | growth (MALME-3M melanoma) | growth (MDA-MB-231 breast) | growth (RXF 393 renal) | growth (SF-268 CNS) | growth (SF-295 CNS) | growth (SF-539 CNS) | growth (M14 melanoma) | growth (K-562 leukemia) | growth (UACC-257 melanoma) |
| --- | --- | --- | --- | --- | --- | --- | --- | --- | --- | --- | --- | --- | --- | --- | --- | --- | --- | --- | --- | --- |
| Cn1cc(-c2nn3c(=O)cc(-c4ccccc4)nc3s2)c2cc(F)ccc21 | 59.7% | 46.4% | 65.6% | 45% | 15.5% | -3.43% (active) | -37.4% (active) | 36.7% | 82.5% | 44.8% | 66.6% | 22.7% | 58.3% | 45.9% | 78.4% | 34.7% | 49.9% | 46.6% | – | – |
| CCOC(=O)c1c(NCC(=O)Nc2cccc([N+](=O)[O-])c2)sc2c1CCCC2 | -70.8% (active) | -58.1% (active) | -29.2% (active) | -48.4% (active) | -51.5% (active) | -24.7% (active) | -67% (active) | – | -32% (active) | -56.2% (active) | -15.2% (active) | -63.9% (active) | -44% (active) | -84.6% (active) | -42.2% (active) | -90.2% (active) | -55.6% (active) | -85.2% (active) | 3.3% (active) | -27% (active) |
| C=C(C)C(=O)O[C@H]1C[C@@]2(C)OC(=CC2=O)[C@H](C)[C@H](O)[C@H]2OC(=O)C(=C)[C@@H]21 | 58.4% | 92.2% | 93.8% | 93.5% | 93.3% | 69.7% | -67.6% (active) | – | 64.2% | 13.6% | 73.2% | 48.3% | 76.6% | 22.2% | 79.8% | 93.8% | 74.7% | 71.7% | 20.4% | 67% |
| O=c1cc(-c2ccccc2)nc2sc(-c3c[nH]c4ccc(F)cc34)nn12 | 73.2% | 41% | 61.2% | 19.1% | 17.2% | -1.32% (active) | 62.6% | 58.7% | 15.8% | 74.7% | 63.3% | 21.9% | 51.8% | 40.5% | 82.9% | 82.9% | 68% | 63.5% | – | – |
